# In PubChem BioAssay (Tox21):
# Records with an inconclusive call do not appear. Unmarked numbers belong to inactive results. Active and inactive are the calls of the source. Calls come from the whole dose curve; as a rule, active = well fitted curve in the direction sought with a large enough effect in the repeat runs; inconclusive = weak or mixed curves; inactive = no such curve, though single readings can be large; an effect the other way counts as inactive or inconclusive.
# Experiment: A CellTox Green Cytotoxicity Assay to monitor cytotoxicity in HepG2 cells - 32 hour (AID 1224883); note: nearly all actives have a fitted effect of over 50% in size; note: potency is the fitted concentration of half-maximal effect
# Details: CellTox Green fluorescence; series mostly up to 76.8 µM; cytotoxicity increase: at the top concentration
# How it was run: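 Measurements at 0, 8, 16, 24, 32 and 40 h of treatment captured CellTox Green fluorescence in HepG2 cells that had been co-plated with reagent and preincubated 5 h at 37 C/5% CO2.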
# % is set by controls: 0 for no effect and ±100 for the full control effect.
SMILES,cytotoxicity increase,Potency
COc1cccc(OC)c1C(=O)O,-9.42%,–
S=c1nccc[nH]1,2.06%,–
Cc1cc(C)c(/C=C2\C(=O)Nc3ccccc32)[nH]1,–,19 µM (active)
O=C1CCc2cc(OCCCCc3nnnn3C3CCCCC3)ccc2N1,9.3% [at 35.3 µM],–
FC(F)(F)c1cccc(Cl)c1,-3.57%,–
CCOC(=O)c1ccc(C2CCC(NC[C@H](O)COc3ccc(O)c(NS(C)(=O)=O)c3)CC2)cc1 (some centres undefined),–,45.2 µM (active)

# Experiment: A CellTox Green Cytotoxicity Assay to monitor cytotoxicity in HEK293 cells - 8 hour (AID 1224884); note: nearly all actives have a fitted effect of over 35% in size
# Details: CellTox Green fluorescence; series mostly up to 76.8 µM; cytotoxicity increase: at the top concentration
# How it was run: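 Tox21 screen in HEK293: membrane-impermeant cyanine dye fluoresces on binding dead-cell DNA; compound pinned 5 h post-seeding, plates held at 37 C, signal read repeatedly through 40 h.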
row,SMILES,cytotoxicity increase
1,Cc1ccc(-c2ccccc2)cc1,20.6%
2,CC1=CCC(=C(C)C)CC1,-12.5%
3,S=C([S-])NCCNC(=S)[S-].S=C([S-])NCCNC(=S)[S-].[Mn+2].[Zn+2],-8.26% [at 35.3 µM]
4,C=Cc1ccccc1C=C,-6.59% [at 200 µM]
5,COC(=O)Nc1nc2ccc(C(=O)c3ccccc3)cc2[nH]1,-11.6% [at 35.3 µM]
6,CCc1oc2ccccc2c1C(=O)c1cc(I)c(O)c(I)c1,7.83% [at 35.3 µM]
7,CCOC(=O)NNc1ccc(N(CC)CC(C)O)nn1 (centres undefined),-6.03% [at 35.3 µM]
8,NC[C@H]1O[C@H](O[C@H]2[C@H](O[C@@H]3O[C@H](CO)[C@@H](O)[C@H]3O)C(O)[C@H](N)C[C@@H]2N)[C@H](N)[C@@H](O)[C@@H]1O (some centres undefined),-4.48% [at 6.97 µM]
9,[Cu+],-0.357%
10,O=S(=O)(O)c1ccc(N=Nc2c(O)ccc3ccccc23)cc1,-22.4%
11,COc1cc2nc(N3CCN(C(=O)c4ccco4)CC3)nc(N)c2cc1OC,-2.23% [at 15.8 µM]
12,CC(C(=O)O)c1ccc2c(c1)[nH]c1ccc(Cl)cc12 (centres undefined),13.1% [at 35.3 µM]
13,Fc1ccc(C(c2ccc(F)cc2)N2CCNCC2)cc1,-4.34% [at 35.3 µM]
14,CCCCN(CCCC)CC(O)c1cc(Cl)cc2c1-c1ccc(Cl)cc1/C2=C/c1ccc(Cl)cc1 (centres undefined),7.49% [at 35.3 µM]
15,C#C[C@]1(OC(C)=O)CC[C@H]2[C@@H]3CCC4=C[C@@H](OC(C)=O)CC[C@@H]4[C@H]3CC[C@@]21C,29.4% [at 35.3 µM]
16,CC1(C)CC(O)CC(C)(C)N1,-2.65%

row,SMILES,cytotoxicity increase
1,O=c1[nH]c(=O)n([C@H]2C[C@H](O)[C@@H](CO)O2)cc1F,-16.8% [at 35.3 µM]
2,COC(C)=O,-7.23%
3,O=C(O)c1cc(O)c2ccccc2c1O,-6.54%
4,OC/C=C/CO,-4.31%
5,Nc1ccc(C(=O)O)c(O)c1,-2.06% [at 35.3 µM]
6,C/C=C/C=C/COC(=O)C(C)C,3.02%
7,CC(C)=CCNc1ncnc2c1ncn2[C@@H]1O[C@H](CO)[C@@H](O)[C@H]1O,-8.9% [at 35.3 µM]
8,C#Cc1ccc(-c2ccccc2F)cc1,-4.9% [at 35.3 µM]
9,CCCCNS(=O)(=O)c1ccc(C)cc1,-10.6%
10,CC1=Nc2ccccc2C1(C)C,5.29%
11,O=C(c1ccc(O)c(O)c1)c1ccc(O)cc1O,-5%
12,COc1cccc(OC)c1C(=O)O,-5.27%
13,CCC(=O)OC(=O)CC,0.524%
14,C=CC(=O)Nc1cc2c(Nc3ccc(F)c(Cl)c3)ncnc2cc1OCCCN1CCOCC1,-9.56% [at 35.3 µM]
15,FC(F)(F)c1cccc(Cl)c1,-11.3%
16,CCOC(=O)c1ccc(C2CCC(NC[C@H](O)COc3ccc(O)c(NS(C)(=O)=O)c3)CC2)cc1 (some centres undefined),2.21%

# Experiment: qHTS RealTime-Glo MT Cell Viability Assay in HepG2 cells - 16 hour (AID 1224885); note: nearly all actives have a fitted effect of over 50% in size; note: potency is the fitted concentration of half-maximal effect
# Details: RealTime-Glo luminescence; series mostly up to 76.8 µM; activity change, negative = cytotoxic: at the top concentration
# How it was run: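 Cell number in HepG2 cultures estimated from NanoLuc luminescence generated by metabolic reduction of a prosubstrate by living cells. The homogeneous, nonlytic format allowed repeated reads at 0, 8, 16, 24, 32 and 40 h of compound exposure.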
SMILES,"activity change, negative = cytotoxic",Potency
Cc1ccc(-c2ccccc2)cc1,0.285%,–
S=C([S-])NCCNC(=S)[S-].S=C([S-])NCCNC(=S)[S-].[Mn+2].[Zn+2],-20.2% [at 35.3 µM],–
COC(=O)Nc1nc2ccc(C(=O)c3ccccc3)cc2[nH]1,-12.6% [at 35.3 µM],–
CCc1oc2ccccc2c1C(=O)c1cc(I)c(O)c(I)c1,-0.836% [at 35.3 µM],–
CC(C)CCCCCOC(=O)CCS,0.0858%,–
CCOC(=O)NNc1ccc(N(CC)CC(C)O)nn1 (centres undefined),-0.544% [at 35.3 µM],–
NC[C@H]1O[C@H](O[C@H]2[C@H](O[C@@H]3O[C@H](CO)[C@@H](O)[C@H]3O)C(O)[C@H](N)C[C@@H]2N)[C@H](N)[C@@H](O)[C@@H]1O (some centres undefined),1.38% [at 6.97 µM],–
COc1cc2nc(N3CCN(C(=O)c4ccco4)CC3)nc(N)c2cc1OC,-15.2% [at 15.8 µM],–
Fc1ccc(C(c2ccc(F)cc2)N2CCNCC2)cc1,-11.4% [at 35.3 µM],–
C#C[C@]1(OC(C)=O)CC[C@H]2[C@@H]3CCC4=C[C@@H](OC(C)=O)CC[C@@H]4[C@H]3CC[C@@]21C,-14.1% [at 35.3 µM],–
CC1(C)CC(O)CC(C)(C)N1,-0.844%,–
O=c1[nH]c(=O)n([C@H]2C[C@H](O)[C@@H](CO)O2)cc1F,-0.369% [at 35.3 µM],–
Cc1cc(-c2ccc(N=Nc3cc(S(=O)(=O)O)c4ccccc4c3N)c(C)c2)ccc1N=Nc1cc(S(=O)(=O)O)c2ccccc2c1N,-8.24%,–
COC(C)=O,0.0073%,–
OC/C=C/CO,-0.135%,–
Nc1ccc(C(=O)O)c(O)c1,0.199% [at 35.3 µM],–
CCCCCCOC(=O)C(C)CC (centres undefined),1.2%,–
C#Cc1ccc(-c2ccccc2F)cc1,0.276% [at 35.3 µM],–
COc1ccc(NC(=O)CC(C)=O)cc1,5.27%,–
CCCCNS(=O)(=O)c1ccc(C)cc1,-3.68%,–
O=C(c1ccc(O)c(O)c1)c1ccc(O)cc1O,-7.45%,–
S=c1nccc[nH]1,-1.08%,–
CCC(=O)OC(=O)CC,0.431%,–
C=CC(=O)Nc1cc2c(Nc3ccc(F)c(Cl)c3)ncnc2cc1OCCCN1CCOCC1,–,8.49 µM (active)
O=C1CCc2cc(OCCCCc3nnnn3C3CCCCC3)ccc2N1,-0.195% [at 35.3 µM],–
FC(F)(F)c1cccc(Cl)c1,0.55%,–
